This is an account of results in PubChem BioAssay (Tox21).

Results filed as inconclusive are left out. A call without a number means that no potency is given here. Activity calls are given as the source filed them. The call rests on the fitted dose curve; in most records, active means well fitted activation curve with a large enough effect in the repeat runs; inconclusive means weak or mixed curves; inactive means flat fitted curve, though single readings scatter.

The nature of the experiment: A CellTox Green Cytotoxicity Assay to monitor cytotoxicity in HepG2 cells - 16 hour (AID 1224876). Further: nearly all actives have a fitted effect of over 45% in size. As to conditions: CellTox Green fluorescence; series mostly up to 76.8 µM; cytotoxicity increase: at the top concentration. The source says:
National Center for Advancing Translational Sciences [NCATS]
NIH Chemical Genomics Center [NCGC]
U.S. Environmental Protection Agency [EPA]
National Institutes of Environmental Health Sciences [NIEHS]
National Toxicology Program [NTP]
Cell-based models are critical for drug discovery. Determining the natural cytotoxic effects resulting from test compounds is an essential research activity. A CellTox Green Cytotoxicity Assay to monitor cytotoxicity in real time of continues cell culture during 40 hours of the compound treatment was used to screen Tox21 10K library compounds in HepG2 cells. CellTox Green Cytotoxicity Assay is a nonlytic, homogeneous, biofluorescent method to measure cytotoxicity in cell culture after experimental manipulation. The assay system uses a proprietary asymmetric cyanine dye that is excluded from viable cells but preferentially stains the dead cell's DNA. […] Viable cells produce no appreciable increases in fluorescence. Therefore, the fluorescence signal produced by the binding interaction with dead cell DNA is proportional to cytotoxicity.
The mixture of HepG2 cell suspension and reagents were dispensed at 600cells/6 ul/well in 1536-well tissue culture treated black solid bottom plates using a Multidrop dispenser. After the assay plates were incubated at a 37 C/5% CO2 incubator for 5 hours, 23 nL of compounds dissolved in DMSO, positive and negative controls was transferred to the assay plate by a pintool work station. The plates were incubated at 37 C for 40 hours. The fluorescence intensity were measured at 0h, 8h, 16h, 24h, 32h and 40h time points using ViewLux plate reader during compound treatment.
For the compound `NCCc1ccc(O)cc1`, the Potency entry is “inactive”.

`O=C(O)c1ccccn1`: the Potency entry is “inactive”.

Turning to `CCCCOC(=O)c1ccccc1C(=O)OCCCC`, the Potency entry was “inactive”.

As to `Oc1ccccc1Cl`, the Potency result was “inactive”.

Consider `Cc1ccc([N+](=O)[O-])cc1C`, for which the Potency entry was “inactive”.

Take `Cc1cccc([N+](=O)[O-])c1`: the Potency entry is “inactive”.

With `CC1C=[C-]C=C1.[C-]#[O+].[C-]#[O+].[C-]#[O+].[Mn]`, the Potency result was “inactive”.

In the case of `OC(O)C(Cl)(Cl)Cl`, the Potency result was “inactive”.

In the case of `COCCl`, the Potency entry was “inactive”.

Turning to `CCOP(=S)(OCC)Oc1cnc2ccccc2n1`, the “cytotoxicity increase” value is 2.53% (inactive).

Regarding `Clc1cccc(Cl)c1Cl`, the Potency entry was “inactive”.

As to `C=C(C)CCl`, the Potency result was “inactive”.

As to `C=CC(N)=O`, the Potency entry was “inactive”.

As to `CON(C)C(=O)Nc1ccc(Cl)c(Cl)c1`, the Potency entry is “inactive”.

On to `Nc1ccccc1C(=O)O`, for which the Potency result is “inactive”.

For the compound `O=c1[nH]c2ccccc2c(=O)o1`, the Potency result is “inactive”.

Take `BrCCBr`: the Potency entry was “inactive”.

For the compound `ClCCBr`, the Potency result is “inactive”.

On to `CC1OC(C)OC(C)O1` (stereo not given), for which the Potency result was “inactive”.

As for `CN(C)[C@@H]1C(=O)C(C(N)=O)=C(O)[C@@]2(O)C(=O)C3=C(O)c4c(O)cccc4[C@@](C)(O)[C@H]3C[C@@H]12`, the Potency entry is “inactive”.

As for `CCN(CC)CCO`, the Potency result was “inactive”.

Take `CCCCCOC(=O)c1ccccc1C(=O)OCCCCC`: the Potency result is “inactive”.

Regarding `C[C@]12CC[C@H]3[C@@H](CC[C@@]45O[C@@H]4C(O)=C(C#N)C[C@]35C)[C@@H]1CC[C@@H]2O`, the Potency entry is “inactive”.

Regarding `O=S(=O)(c1ccc(O)cc1)c1ccc(O)cc1`, the Potency result was “inactive”.

For the compound `CC(C)(Cl)Cl`, the Potency result was “inactive”.

Consider `c1ccc2c(c1)Oc1ccccc1O2`, for which the Potency result is “inactive”.

As to `[O-][Cl+2]([O-])O`, the Potency result is “inactive”.

For the compound `CC(C)=C[C@@H]1[C@@H](C(=O)OCc2coc(Cc3ccccc3)c2)C1(C)C`, the Potency entry was “inactive”.

Take `O=c1ccc(=O)[nH][nH]1`: the “cytotoxicity increase” value is 7.16% (inactive).

For the compound `Nc1ccc(Cc2ccc(N)cc2)cc1`, the Potency entry was “inactive”.

Consider `CC(C#N)CCC#N` (stereo not given), for which the Potency result was “inactive”.

Turning to `CCC[N+](=O)[O-]`, the Potency entry is “inactive”.

Turning to `CC(Br)C(=O)O` (stereo not given), the Potency result was “inactive”.

Take `COP(N)(=O)SC` (stereo not given): the Potency result was “inactive”.

Consider `CN=C=S`, for which the Potency entry was “inactive”.

For the compound `O=Cc1cccc(Oc2ccccc2)c1`, the Potency entry is “inactive”.

As to `CCc1cccc(C)c1N(C(=O)CCl)C(C)COC` (stereo not given), the Potency entry is “inactive”.

Regarding `O=C(NC(=O)c1c(F)cccc1F)Nc1cc(Cl)c(OC(F)(F)C(F)C(F)(F)F)cc1Cl` (stereo not given), the Potency entry was “inactive”.

As for `CC(C)(C)OOC(=O)c1ccccc1`, the “cytotoxicity increase” value was -9.32% (inactive).

`ClCc1cccnc1`: the Potency result was “inactive”.
